Data as given in PubChem BioAssay AID1159580 (chemical genetic matrix, 2015).
Screen size: about 5,500 compounds; about 2,000 (36%) were called active. About 18% were inconclusive and are not listed. No stated cut-off is given here; in the data, active means normalized growth mostly below about 0.91 (no sharp cut-off); inconclusive means no clear call, values can overlap the other calls; inactive means mostly above about 0.92. This is one part of the list.

Experiment: chemical genetic growth profiling, strain panel (AID 1159580);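 further: tested at 20 µM; growth read once vehicle control cultures reached saturation at 30 °C; 1 = growth at the plate median or of vehicle wells; lower values mean less growth of the strain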
Conditions: growth OD

Measured: normalized growth

CC(C)CCCC(C)[C@H]1CCC2C3CC=C4C[C@@H](O)CC[C@]4(C)C3CC[C@@]21C (some centres undefined)
inactive: S. cerevisiae deletion strains, locus YJR075W, strain HOC1, active compounds read low 1.02 | S. cerevisiae deletion strains, locus YKL009W, strain mrt4, active compounds read low 0.99 | S. cerevisiae deletion strains, locus YKL068W, active compounds read low 1 | S. cerevisiae deletion strains, locus YKL085W, strain MDH1 (second series), active compounds read low 0.999 | S. cerevisiae deletion strains, locus YKL085W, strain MDH1, active compounds read low 0.999 | S. cerevisiae deletion strains, locus YKL160W, strain elf1, active compounds read low 1.01 | S. cerevisiae deletion strains, locus YKL190W, strain CNB1, active compounds read low 1.01 | S. cerevisiae deletion strains, locus YKR001C, strain vps1, active compounds read low 0.985 | S. cerevisiae deletion strains, locus YKR026C, strain gcn3, active compounds read low 0.988 | S. cerevisiae deletion strains, locus YKR091W, strain srl3, active compounds read low 0.981 | S. cerevisiae deletion strains, locus YLL001W, strain dnm1, active compounds read low 1 | S. cerevisiae deletion strains, locus YLL026W, active compounds read low 0.993 | S. cerevisiae deletion strains, locus YLL041C, strain sdh2, active compounds read low 0.968 | S. cerevisiae deletion strains, locus YLR027C, strain aat2, active compounds read low 0.981 | S. cerevisiae deletion strains, locus YLR039C, strain RIC1, active compounds read low 1.02 | S. cerevisiae deletion strains, locus YLR058C, strain SHM2, active compounds read low 1.01 | S. cerevisiae deletion strains, locus YLR102C, strain apc9, active compounds read low 0.995 | S. cerevisiae deletion strains, locus YLR113W, strain HOG1, active compounds read low 1.04 | S. cerevisiae deletion strains, locus YLR221C, strain rsa3, active compounds read low 1.08 | S. cerevisiae deletion strains, locus YLR258W, strain gsy2, active compounds read low 1 | S. cerevisiae deletion strains, locus YLR262C, strain YPT6 (second series), active compounds read low 0.987 | S. cerevisiae deletion strains, locus YLR262C, strain YPT6, active compounds read low 1.02 | S. cerevisiae deletion strains, locus YLR268W, strain sec22, active compounds read low 0.963 | S. cerevisiae deletion strains, locus YLR320W, strain mms22, active compounds read low 1.01 | S. cerevisiae deletion strains, locus YLR330W, strain CHS5, active compounds read low 1.02 | S. cerevisiae deletion strains, locus YLR342W, strain FKS1 (second series), active compounds read low 1.02 | S. cerevisiae deletion strains, locus YLR342W, strain FKS1, active compounds read low 0.968 | S. cerevisiae deletion strains, locus YLR357W, strain rsc2, active compounds read low 0.983 | S. cerevisiae deletion strains, locus YLR370C, strain arc18, active compounds read low 0.974 | S. cerevisiae deletion strains, locus YLR371W, strain rom2, active compounds read low 0.988 | S. cerevisiae deletion strains, locus YLR384C, strain iki3, active compounds read low 0.97 | S. cerevisiae deletion strains, locus YLR418C, strain cdc73, active compounds read low 1 | S. cerevisiae deletion strains, locus YML016C, strain PPZ1, active compounds read low 1.01 | S. cerevisiae deletion strains, locus YML032C, strain rad52, active compounds read low 1 | S. cerevisiae deletion strains, locus YML120C, strain ndi1, active compounds read low 0.975 | S. cerevisiae deletion strains, locus YML124C, strain tub3, active compounds read low 0.999 | S. cerevisiae deletion strains, locus YMR058W, strain fet3, active compounds read low 0.972 | S. cerevisiae deletion strains, locus YMR078C, strain ctf18, active compounds read low 0.999 | S. cerevisiae deletion strains, locus YMR125W, strain sto1, active compounds read low 0.94 | S. cerevisiae deletion strains, locus YMR129W, active compounds read low 0.975 | S. cerevisiae deletion strains, locus YMR205C, strain PFK2, active compounds read low 1 | S. cerevisiae deletion strains, locus YMR223W, strain ubp8, active compounds read low 1.02 | S. cerevisiae deletion strains, locus YMR231W, strain pep5, active compounds read low 0.967 | S. cerevisiae deletion strains, locus YMR263W, strain SAP30, active compounds read low 1.02 | S. cerevisiae deletion strains, locus YMR307W, strain GAS1, active compounds read low 1.04 | S. cerevisiae deletion strains, locus YNL067W, strain RPL9B, active compounds read low 1 | S. cerevisiae deletion strains, locus YNL071W, strain lat1, active compounds read low 0.966 | S. cerevisiae deletion strains, locus YNL183C, strain NPR1, active compounds read low 0.962 | S. cerevisiae deletion strains, locus YNL209W, strain ssb2, active compounds read low 0.98 | S. cerevisiae deletion strains, locus YNL233W, strain BNI4, active compounds read low 1.02 | S. cerevisiae deletion strains, locus YNL248C, strain rpa49, active compounds read low 0.963 | S. cerevisiae deletion strains, locus YNL250W, strain rad50, active compounds read low 1.02 | S. cerevisiae deletion strains, locus YNL271C, strain bni1, active compounds read low 0.994 | S. cerevisiae deletion strains, locus YNL298W, strain CLA4, active compounds read low 0.995 | S. cerevisiae deletion strains, locus YNL307C, strain MCK1, active compounds read low 0.987 | S. cerevisiae deletion strains, locus YNL322C, strain KRE1 (second series), active compounds read low 0.964 | S. cerevisiae deletion strains, locus YNL322C, strain KRE1, active compounds read low 1.01 | S. cerevisiae deletion strains, locus YNR049C, strain mso1, active compounds read low 0.981 | S. cerevisiae deletion strains, locus YNR052C, strain pop2, active compounds read low 0.99 | S. cerevisiae deletion strains, locus YOL012C, strain htz1 0.694 | S. cerevisiae deletion strains, locus YOL147C, strain pex11, active compounds read low 0.99 | S. cerevisiae deletion strains, locus YOR001W, strain rrp6, active compounds read low 0.99 | S. cerevisiae deletion strains, locus YOR061W, strain CKA2, active compounds read low 1.01 | S. cerevisiae deletion strains, locus YOR069W, strain VPS5, active compounds read low 1.01 | S. cerevisiae deletion strains, locus YOR070C, strain gyp1, active compounds read low 1.07 | S. cerevisiae deletion strains, locus YOR080W, strain dia2, active compounds read low 0.991 | S. cerevisiae deletion strains, locus YOR083W, strain WHI5, active compounds read low 1.03 | S. cerevisiae deletion strains, locus YOR106W, strain vam3, active compounds read low 0.988 | S. cerevisiae deletion strains, locus YOR136W, strain idh2, active compounds read low 0.99 | S. cerevisiae deletion strains, locus YOR144C, strain elg1, active compounds read low 0.986 | S. cerevisiae deletion strains, locus YOR184W, strain ser1, active compounds read low 0.984 | S. cerevisiae deletion strains, locus YOR231W, strain MKK1, active compounds read low 1.03 | S. cerevisiae deletion strains, locus YOR265W, strain rbl2, active compounds read low 0.989 | S. cerevisiae deletion strains, locus YOR270C, strain vph1, active compounds read low 0.901 | S. cerevisiae deletion strains, locus YOR290C, strain snf2, active compounds read low 0.987 | S. cerevisiae deletion strains, locus YOR316C, strain cot1, active compounds read low 0.987 | S. cerevisiae deletion strains, locus YPL051W, strain arl3, active compounds read low 1.03 | S. cerevisiae deletion strains, locus YPL055C, strain LGE1, active compounds read low 1.03 | S. cerevisiae deletion strains, locus YPL078C, strain atp4, active compounds read low 0.98 | S. cerevisiae deletion strains, locus YPL106C, strain sse1, active compounds read low 0.999 | S. cerevisiae deletion strains, locus YPL240C, strain hsp82, active compounds read low 0.985 | S. cerevisiae deletion strains, locus YPL241C, strain CIN2, active compounds read low 1.01 | S. cerevisiae deletion strains, locus YPL256C, strain CLN2, active compounds read low 1.01 | S. cerevisiae deletion strains, locus YPR119W, strain clb2, active compounds read low 0.992 | S. cerevisiae deletion strains, locus YPR141C, strain kar3, active compounds read low 0.995 | S. cerevisiae deletion strains, locus YPR163C, strain tif3, active compounds read low 0.988 | S. cerevisiae deletion strains, locus YPR167C, strain met16, active compounds read low 0.995 | S. cerevisiae deletion strains, strain wtn01, active compounds read low 0.972 | S. cerevisiae strains, strain wild type, active compounds read low 1
